aDG glyco up: increases alpha dystroglycan glycosylation. Pro5-aDG cells, alpha-DG glycosylation AlphaScreen (IIH6); 0% Pro5, 100% B10-LARGE cell signal. activation, % at 10 µM. 360,000 tested, 0.22% active. AID 624168;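 active = activation of at least 8% versus controls, or a plate z-score of at least 8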;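 note: Pro5 are CHO cells carrying HIG-tagged alpha-DG that lacks glycosylation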
ALR inh: human ALR oxidase inhibition via reduced H2O2. purified ALR, DTT oxidation, H2O2 HRP-luminol luminescence. P55789. 290,000 tested, 3.8% active. inhibition, % (no concentration beside the values). AID 485317;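 active = mean replicate inhibition above about 79%, with every replicate also reaching it, limit read from the data; inconclusive = only one of the two criteria met; inactive = mean below limit and not every replicate reaching it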
Target sequence (P55789 whole entry, looked up): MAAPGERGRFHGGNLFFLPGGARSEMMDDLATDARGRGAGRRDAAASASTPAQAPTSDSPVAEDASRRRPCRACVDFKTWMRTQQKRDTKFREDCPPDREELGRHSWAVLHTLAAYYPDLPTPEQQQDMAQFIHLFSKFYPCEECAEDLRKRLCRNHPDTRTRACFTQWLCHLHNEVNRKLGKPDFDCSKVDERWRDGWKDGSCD
APOBEC3G inh: blocks human APOBEC3G single-stranded DNA deamination. Q9HC16. recombinant A3G, ssDNA deamination FAM/TAMRA fluorescence. inhibition, % at 20 µM. 330,000 tested, 0.28% active;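 active = inhibition of at least 40% at 20 µM, with no more than 30% in the related APOBEC3A deaminase screen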;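 note: plate controls were DMSO wells with A3G for no effect and wells lacking A3G enzyme for full effect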
PHOSPHO1 inh: blocks human PHOSPHO1 phosphatase activity; recombinant PHOSPHO1, absorbance phosphatase assay; 290,000 tested, 1.1% active; AID 1565; inhibition, % at 13.3 µM; Q8TCT1; in the data active = inhibition above about 60%
rCAG RNA binder: r(CAG) repeat RNA binding; TO-PRO-1 dye displacement fluorescence; inhibition, % at 3 µM; 370,000 tested, 1.3% active; AID 651821;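 active = inhibition above the plate cutoff, the mean of all test compounds on that plate plus 3 SD, cut at about 35% in these data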;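 note: 0% = DMSO alone and 100% = 100 µM mitoxantrone as full dye displacement; higher means more dye released from RNA so lower well fluorescence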
A3A deaminase: blocks human APOBEC3A ssDNA deamination | P31941 | recombinant A3A, FAM/TAMRA ssDNA deamination fluorescence | inhibition, % at 20 µM | 330,000 tested, 0.41% active | AID 493011;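 active = at least 40% inhibition at 20 µM here, with at most 30% in a related deaminase screen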;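 note: plate controls were A3A with DMSO for no effect and wells lacking A3A enzyme for full effect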
Target sequence (P31941 whole entry, looked up): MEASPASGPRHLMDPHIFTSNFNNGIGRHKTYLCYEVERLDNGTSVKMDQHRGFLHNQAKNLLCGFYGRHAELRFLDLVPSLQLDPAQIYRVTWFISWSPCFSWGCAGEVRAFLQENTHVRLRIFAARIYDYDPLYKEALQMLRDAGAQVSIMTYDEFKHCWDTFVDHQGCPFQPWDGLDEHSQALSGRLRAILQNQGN
A3G conf: APOBEC3G (human) deaminase inhibition, confirmed. 890 tested, 72% active. inhibition, % at 20 µM. shares compounds with APOBEC3G inh. recombinant A3G ssDNA deaminase, UDG/FAM-TAMRA fluorescence;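 active = inhibition reaching a set limit in any replicate at 20 µM, the limit being 80% of the first screen's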
UDG ctr A3G: counter-screen for APOBEC3G inhibitors: E. coli UDG; shares compounds with APOBEC3G inh; UDG counterscreen, FAM/TAMRA oligo fluorescence; inhibition, % at 20 µM; 710 tested, under 10 active; AID 504715;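 active = compounds giving 40% or more inhibition at 20 µM in any one of the three replicates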;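 note: plate controls were DMSO wells with UDG and oligo for no effect and DMSO wells lacking both for full effect; inhibitors lower the FAM signal released by uracil excision and alkaline cleavage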
The depositor's hits bear a star. In the library only some 5.4% were active in any assay of this set; here they are far more common.

`Cc1cc(C)c2c(=O)n(CC(=O)N3CCC(Cc4ccccc4)CC3)sc2n1` gave APOBEC3G inh 43*, PHOSPHO1 inh -28, A3A deaminase 2 and A3G conf 58*.
For Cc1nnn(-c2nonc2N)c1C(=O)N/N=C/c1cccc2ccccc12 the results were aDG glyco up -1, ALR inh -10, APOBEC3G inh -6, PHOSPHO1 inh -12, rCAG RNA binder 2 and A3A deaminase -1.
COCC(=O)N1[C@H](CO)[C@@H](c2ccc(-c3cccnc3)cc2)[C@H]1CN(C)S(=O)(=O)c1ccccc1[N+](=O)[O-] was read as rCAG RNA binder 7.
Screening CCOc1ccc(NC(=O)CN(C)C(=O)c2ccc(OCC(=O)N3CCOCC3)c(OC)c2)cc1OCC returned aDG glyco up 0 and rCAG RNA binder 5.
`O=C1c2c(O)cccc2Cc2cccc(O)c21` gave aDG glyco up 0, ALR inh -4, APOBEC3G inh 67*, rCAG RNA binder 7, A3A deaminase 11, A3G conf 78* and UDG ctr A3G -5.
`Nc1nc2c(C(=O)N3CCCC3)nnn2c2ccccc12` gave rCAG RNA binder 2.
C=CCn1c(-c2csc3ccccc23)n[nH]c1=S was read as aDG glyco up 0, ALR inh 67, APOBEC3G inh 43*, PHOSPHO1 inh 102*, rCAG RNA binder 4, A3A deaminase 7 and A3G conf 31.
CCc1c(C)sc(NC(=O)Cn2nc(C)c([N+](=O)[O-])c2C)c1C(N)=O was read as aDG glyco up 0, ALR inh -5, APOBEC3G inh 52*, PHOSPHO1 inh -7, rCAG RNA binder 0, A3A deaminase 0, A3G conf 24* and UDG ctr A3G -4.
Oc1cc2c(cc1O)C1c3ccc(O)c(O)c3OCC1(O)C2 (configuration not stated) was read as aDG glyco up 0, ALR inh 100*, APOBEC3G inh 61*, PHOSPHO1 inh 44, rCAG RNA binder 1, A3A deaminase 2 and A3G conf 69*.
`COCCN(C(=O)COC(=O)Cc1ccc(Cl)cc1Cl)c1c(N)n(Cc2ccccc2)c(=O)[nH]c1=O` gave aDG glyco up 0, ALR inh 4, APOBEC3G inh 43*, rCAG RNA binder -3, A3A deaminase 7 and A3G conf -2.
For C[C@@H]1CN([C@H](C)CO)C(=O)CCCn2cc(nn2)CO[C@H]1CN(C)C(=O)Nc1ccccc1 the results were aDG glyco up 0 and rCAG RNA binder 1.
Screening CCCCn1c(-c2ccco2)n[nH]c1=S returned aDG glyco up 0, ALR inh 98*, APOBEC3G inh 63*, PHOSPHO1 inh 10, rCAG RNA binder 0, A3A deaminase -2, A3G conf 66* and UDG ctr A3G 4.
COC(=O)c1scc(C)c1NC(=O)/C=C/C(=O)O was read as aDG glyco up 0, APOBEC3G inh -6, PHOSPHO1 inh 25, rCAG RNA binder 2 and A3A deaminase 0.
`COCC1CN(CCc2ccc(F)cc2)S(=O)(=O)c2c(OCCN3C(=O)[C@@H]4[C@H](C3=O)[C@@H]3C=C[C@H]4C3)cccc2O1` (some centres not stated) gave rCAG RNA binder 3.
For CCn1c(-c2cccc(Cl)c2)n[nH]c1=S the results were aDG glyco up 0, ALR inh 48, APOBEC3G inh 47*, PHOSPHO1 inh 95*, rCAG RNA binder 0, A3A deaminase -5, A3G conf 77* and UDG ctr A3G -3.

Screening data deposited in PubChem BioAssay by several laboratories.
